The values that follow come from ChEMBL document CHEMBL3433997, “St. Jude Leishmania screening dataset” (2016).

Common to all, as to format: functional
Experiment [1] addresses Solute carrier family 2, facilitated glucose transporter member 1 (Homo sapiens) (UniProt P11166). The experiment is described as follows: ST_JUDE_LEISH: Cytotoxicity at 2uM final concentration against transgenic Leishmania Mexicana promastigotes LmGLUT1 that are glucose transport deficient and complemented with the human glucose transporter GLUT1. Activity is measured by DNA content using SYBR green in vitro.

In experiment [2] the target is Hexose transporter 1 (Plasmodium falciparum) (UniProt O97467). The experiment is described as follows: ST_JUDE_LEISH: Cytotoxicity at 2uM final concentration against transgenic Leishmania Mexicana promastigotes LmPfHT that are glucose transport deficient and complemented with the Plasmodium falciparum hexose transporter. Activity is measured by DNA content using SYBR green in vitro.

Experiment [3] deals with Glucose transporter (Leishmania mexicana) (UniProt O61059). The experiment is described as follows: ST_JUDE_LEISH: Cytotoxicity at 2uM final concentration against transgenic Leishmania Mexicana promastigotes LmGT2 that are glucose transport deficient and complemented with the L. Mexicana glucose transporter 2. Activity is measured by DNA content using SYBR green in vitro.

Chain of Solute carrier family 2, facilitated glucose transporter member 1 (Homo sapiens) (P11166 whole entry): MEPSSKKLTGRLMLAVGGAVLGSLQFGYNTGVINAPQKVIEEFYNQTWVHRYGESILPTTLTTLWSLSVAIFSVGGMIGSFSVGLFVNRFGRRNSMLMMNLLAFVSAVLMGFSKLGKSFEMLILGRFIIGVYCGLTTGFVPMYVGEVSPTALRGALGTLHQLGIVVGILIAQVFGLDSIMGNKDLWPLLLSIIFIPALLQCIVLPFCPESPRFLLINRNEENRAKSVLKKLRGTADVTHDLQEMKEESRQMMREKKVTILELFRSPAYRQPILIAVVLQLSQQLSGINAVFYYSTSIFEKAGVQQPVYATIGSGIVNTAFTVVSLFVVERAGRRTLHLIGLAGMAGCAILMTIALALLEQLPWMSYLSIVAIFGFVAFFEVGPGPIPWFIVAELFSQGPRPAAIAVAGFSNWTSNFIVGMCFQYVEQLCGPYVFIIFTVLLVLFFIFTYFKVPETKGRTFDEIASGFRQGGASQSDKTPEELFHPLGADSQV

`Fc1cccc(COc2ccc(Nc3ncnc4sc(C#Cc5ncc[nH]5)cc34)cc2Cl)c1`: the results for the inhibition in experiment [1], in experiment [2] and in experiment [3] were 0.39%, -0.11% and -0.59%, respectively.
Regarding `CC(CN1CCN(C)CC1)C(=O)Nc1ccc(-c2ccc(-c3nc4ccccc4[nH]3)s2)cc1` (stereo not given), the inhibition in experiment [1] worked out at 5.66%; in experiment [2], 5.15%; in experiment [3], 3.56%.
The like results for `COc1ccc2nccc(NC(=O)C3CCC(NCc4ccc5c(c4)NC(=O)CS5)CC3)c2c1` (stereo not given) were, in that order, 4.42%, 2.96% and 0.5%.
For `O=C(Nc1cc(F)c(F)c(-c2cccnc2)c1)N1CCc2cc(Cl)c(Cl)cc21` the same measures were 0.67%, -1.8% and -0.31%.
`CC(C)Nc1ccc(Nc2ccnc3cc4ccccc4cc23)cc1`: the inhibition in experiment [1] worked out at 1.19%; in experiment [2] it was 4.38%; in experiment [3], 0.5%.
Turning to `CCNc1cc(C(=O)N[C@@H](Cc2ccccc2)[C@H](O)CNC2(CC)CC2)cc(N2CCCCS2(=O)=O)c1`, the inhibition in experiment [1] was -3.85%; in experiment [2] it was 2.01%; in experiment [3] it was -2.45%.
Consider `OCC1CCN(Cc2ccc(-c3ccc(-c4nc5cc(F)ccc5[nH]4)s3)cc2)CC1`, for which the results for the inhibition in experiment [1], in experiment [2] and in experiment [3] were 4.75%, 3.26% and 4.89%, respectively.
Take `COc1ccc(C(=O)CCC(=O)N(Cc2ccc(-c3ccc(CNCCc4ccc(S(C)(=O)=O)cc4)cn3)cc2)C(C)CN(C)C)cc1F` (stereo not given): the inhibition amounted to 3.43% in experiment [1], 3.18% in experiment [2] and 2.85% in experiment [3].
In the case of `CN1CCC(C(=O)N(Cc2ccc(-c3ccc(CNCCc4ccc(S(C)(=O)=O)cc4)cn3)cc2)C2Cc3ccccc3C2)CC1`, the inhibition in experiment [1] is 0.67%; in experiment [2] it was -0.29%; in experiment [3] it was -0.85%.
Take `CC(=O)Nc1ccc(OCCCCCOc2ccc(NC(C)=O)cc2Cl)c(Cl)c1`: the inhibition in experiment [1] is 1.91%; in experiment [2], 1.52%; in experiment [3] it was 1.13%.
`Cc1cccc2nc(-c3ccc(-c4cccc(CNCC5CCCO5)c4)s3)[nH]c12` (stereo not given): the inhibition in experiment [1] came out at 13%; in experiment [2], 11.4%; in experiment [3], 11.3%.
As for `O=C(Nc1cncc(NC(=O)c2ccc(Cl)c(Cl)c2)c1)c1ccc(Cl)c(Cl)c1`, the inhibition was 2.62% in experiment [1], 2.96% in experiment [2] and -0.68% in experiment [3].
Turning to `CCN(CC)CCN(Cc1ccc(-c2ccc(C(F)(F)F)cc2)cc1)C(=O)Cn1cc(Cc2cnn(C)c2)c(=O)nc1/C=C/c1cccc(F)c1F`, the inhibition in experiment [1] amounted to 3.81%; in experiment [2] it was 4.43%; in experiment [3] it was 2.54%.
As for `Cc1c(Cn2ncc(N3CCC(N)CC3)c(Cl)c2=O)cccc1NC(=O)Nc1ccc(-c2ccccc2)cc1`, the inhibition in experiment [1] was determined as 3.52%; in experiment [2], 4.24%; in experiment [3] it was 5.11%.
Consider `N=C1C=C(N)C(=O)c2ccccc21`, for which the inhibition is 89% in experiment [1], 100% in experiment [2] and 94.2% in experiment [3].
For `NCC1CCCN1Cc1cccc(-c2ccc(-c3nc4cc(C(F)(F)F)ccc4[nH]3)cc2)c1` (stereo not given) the same measures were 0.06%, 0.65% and -0.43%.
Turning to `O=C(Nc1ccc(OC2CCN(Cc3ccsc3)C2)c(Cl)c1)c1cccs1` (stereo not given), the inhibition in experiment [1] came out at 2.98%; in experiment [2] it was 3.61%; in experiment [3], 2.52%.
For `Cc1cccc(CNc2nc(C)cc(N[C@@H](Cc3ccccc3)C(=O)NCc3cccc(F)c3)n2)c1` the same measures were 6.42%, 6.57% and 2.83%.
For the molecule `CCN(CC)CCOc1ccc(Nc2ncc3cc(-c4c(Cl)cccc4Cl)c(=O)n(C)c3n2)cc1`, the inhibition in experiment [1] is 75.8%; in experiment [2], 83.3%; in experiment [3], 17.9%.
With `CC(C)Oc1ccc2ccccc2c1CNCCCCCCNCc1c(OC(C)C)ccc2ccccc12`, the inhibition is 31.1% in experiment [1], -0.9% in experiment [2] and 50.6% in experiment [3].
As to `Cc1cccc2nc(-c3ccc(-c4ccc(CN5CCCC(O)C5)cc4)s3)[nH]c12` (stereo not given), the inhibition was 6.59% in experiment [1], 7.2% in experiment [2] and 3.86% in experiment [3].
Take `COc1ccc2nc3cc(Cl)ccc3c(Nc3ccc(Sc4ccc(Nc5c6ccc(Cl)cc6nc6ccc(OC)cc56)cc4)cc3)c2c1`: the values for the inhibition in experiment [1], in experiment [2] and in experiment [3] were 3.47%, 4.48% and 3.6%, respectively.
Consider `NS(=O)(=O)NCCCN1CCN(c2ccccc2)CC1`, for which the inhibition in experiment [1] worked out at 1.95%; in experiment [2] it was 1.37%; in experiment [3] it was 1.5%.
For the molecule `CC(C)(C)c1ccc(N2C(N)=NC(N)=NC2(C)C)cc1Cl`, the values for the inhibition in experiment [1], in experiment [2] and in experiment [3] were 9.03%, 7.39% and 5.67%, respectively.
`COc1cc(C(=O)NCCCN2CCN(c3cccc(Cl)c3)CC2)ccc1-c1cc2cc(Cl)c(Cl)cc2[nH]1`: the inhibition came to 4.57% in experiment [1], 4.17% in experiment [2] and 3.53% in experiment [3].
The like results for `O=C(NCCCCCN1CCC(c2ccc(O)cc2)CC1)c1ccc(-c2ccccc2)cc1` were, in that order, 5.44%, 3.34% and 6%.
For the molecule `CCc1cn2c3c(cc(C(=O)N[C@@H](Cc4cc(F)cc(F)c4)[C@H](O)CNC4CCCCC4)cc13)N(C)S(=O)(=O)CC2`, the inhibition in experiment [1] is 0.79%; in experiment [2], 0.2%; in experiment [3], -2.62%.
`COc1ccc2nccc([C@@H](O)CN3CCC(NCc4cc5c(F)ccc(F)c5[nH]4)CC3)c2c1`: the inhibition came out at 21.9% in experiment [1], 29.8% in experiment [2] and 2.77% in experiment [3].
The like results for `CC(=O)c1ccc2c(c1)CCN(CCC1CCC(NC(=O)c3cc4ccccc4[nH]3)CC1)CC2` (stereo not given) were, in that order, 2.67%, -0.31% and 3.71%.
Regarding `CC(=O)c1ccc(NC(=O)Nc2ccc(N(C)c3ccnc(NC4CC4)n3)cc2)cc1`, the inhibition in experiment [1] was -0.95%; in experiment [2] it was -3.95%; in experiment [3] it was 0.62%.
Consider `COc1cc(NC(=O)/C=C/c2cc(F)cc(F)c2F)cc(OCCN2CCC(O)(c3ccccc3)CC2)c1`, for which the figures for the inhibition in experiment [1], in experiment [2] and in experiment [3] were 3.43%, 1.97% and 2.47%, respectively.
Regarding `Cc1nnc2c(N(C(=O)NCCc3ccccc3)C(=O)NCCc3ccccc3)cc3cc(Cl)ccc3n12`, the values for the inhibition in experiment [1], in experiment [2] and in experiment [3] were 11.2%, 10.1% and 8.99%, respectively.
The like results for `OCC1CCN(Cc2cccc(C#Cc3cc4ncnc(Nc5ccc(OCc6cccc(F)c6)c(Cl)c5)c4s3)n2)CC1` were, in that order, 14.1%, 8.82% and 9.61%.
As for `Cc1ccc2nc3ccccc3c(NCCN3CCN(C)CC3)c2c1`, the values for the inhibition in experiment [1], in experiment [2] and in experiment [3] were 39.1%, 50.6% and 21.1%, respectively.
`CCN(C(=O)CSc1cc(C)c2cc(C)cc(C)c2n1)C1CCS(=O)(=O)C1` (stereo not given): the inhibition was 0.63% in experiment [1], 0.78% in experiment [2] and -0.42% in experiment [3].
